NTR1 ag = agonists of human neurotensin receptor NTR1; P30989; NTR1-U2OS beta-arrestin-GFP spot imaging, agonist mode; activation, % at 20 µM; 330,000 tested, 0.17% active; AID 493036;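 active means activation at or above 40% of the spot to cytoplasm intensity ratio, with at least 20 cells analyzed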;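 further: 0% = DMSO without peptide and 100% = 100 nM NTR1 peptide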
Platelet DG rel = modulates dense granule release in human platelets; inhibition, %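 (compounds screened at 7.5 µM in platelet-rich plasma)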; AID 1663; human platelet-rich plasma, SFLLRN dense granule ATP release, luminescence; 300,000 tested, 0.22% active;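 active means mean replicate score, as percent of positive control, at or above 50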
beta cell repl = MIN6 beta-cell proliferation induction; MIN6 cells proliferation, ATPlite luminescence, 48 h; cells starved in 0.2% serum; 100% = growth in 10% serum; proliferation, % at 10 µM; 330,000 tested, 0.29% active; AID 2380;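 active means compounds whose signal lies at least 3.5 SD above the mean of all wells on their plate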;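 further: 0% = DMSO-treated cells in low-serum medium and 100% = 10% serum control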
GRK2 inh = inhibitors of human GRK2 displacing RNA aptamer; P25098; bead flow cytometry, FAM-aptamer displacement from GRK2; inhibition of aptamer binding, % at 10 µM; 330,000 tested, 0.59% active; AID 488847;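 active means inhibition of aptamer binding above 40%, roughly 3 SD of noise, on plates passing a quality check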;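 further: median bead fluorescence of bound FAM aptamer so fluorescent compounds give negative values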
Target sequence (P25098 whole entry, looked up): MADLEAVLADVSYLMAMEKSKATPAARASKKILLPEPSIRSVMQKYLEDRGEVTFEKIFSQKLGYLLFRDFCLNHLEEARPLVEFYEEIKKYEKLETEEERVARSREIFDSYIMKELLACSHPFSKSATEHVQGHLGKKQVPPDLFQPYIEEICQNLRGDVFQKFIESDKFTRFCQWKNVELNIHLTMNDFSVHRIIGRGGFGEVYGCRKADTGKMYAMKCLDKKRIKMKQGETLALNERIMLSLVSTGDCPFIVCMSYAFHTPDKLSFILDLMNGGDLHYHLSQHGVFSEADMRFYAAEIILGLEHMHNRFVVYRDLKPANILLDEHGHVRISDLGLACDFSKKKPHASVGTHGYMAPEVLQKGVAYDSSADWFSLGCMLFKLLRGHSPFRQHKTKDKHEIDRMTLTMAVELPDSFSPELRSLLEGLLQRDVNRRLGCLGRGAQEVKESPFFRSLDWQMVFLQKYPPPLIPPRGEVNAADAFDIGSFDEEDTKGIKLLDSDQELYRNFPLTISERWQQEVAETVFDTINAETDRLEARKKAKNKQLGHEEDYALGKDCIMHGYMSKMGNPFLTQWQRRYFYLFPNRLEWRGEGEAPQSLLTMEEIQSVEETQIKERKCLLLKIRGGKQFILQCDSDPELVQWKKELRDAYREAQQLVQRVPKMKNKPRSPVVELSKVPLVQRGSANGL
GRK2 CP1 = confirmation of human GRK2 inhibitors displacing RNA aptamer; AID 504451; aptamer displacement, % at 10 µM; bead-bound GRK2, FAM-aptamer displacement, flow cytometry; 2,000 tested, 4% active; shares compounds with GRK2 inh;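 active means aptamer displacement above 40%, near three times the noise of non-fluorescent compounds, on plates passing quality checks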;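 further: negative values mostly reflect intrinsic compound fluorescence rather than true enhancement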
Aptamer quench = quenches fluorescent RNA aptamer, GRK2 hit artifact; shares compounds with GRK2 inh; 110 tested, under 10 active; Fluorescent RNA aptamer beads, quenching, flow cytometry; hits give high values; fluorescence change (kMESF span), kMESF (test concentration not listed);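 active means compounds whose bead fluorescence drops by more than 37 kMESF across the dose range, marking them as dye quenchers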
FAM quench CP1 = counter-screen for GRK2 aptamer inhibitors: fluorescent aptamer quenchers | shares compounds with GRK2 inh | Carboxyfluorescein RNA aptamer on beads, flow cytometry quenching; hits give low values | fluorescence response (% of DMSO), % at 10 µM | 2,000 tested, under 10 active | AID 504580;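 active means compounds that quench the bead-bound fluorescent RNA probe, cutting fluorescence to under half of the solvent control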;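 further: counterscreen run without GRK2 so only probe quenching by compound is measured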
GRK2 CP2 = human GRK2 inhibition confirmation, cherry pick 2 | inhibition of aptamer binding, % at 10 µM | shares compounds with GRK2 inh | bead-bound GRK2, FAM-aptamer displacement, flow cytometry | 360 tested, under 10 active | AID 504782;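 active means inhibition of aptamer binding above 40%, about triple the noise seen with nonglowing compounds, on plates passing quality control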;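 further: negative values mostly come from compounds that fluoresce themselves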
Aptamer quench3 = counter-screen for GRK2 aptamer inhibitors: fluorescent aptamer quenchers | 25 tested, under 10 active | change in fluorescence (kMESF span), kMESF (concentration not given with the values) | Streptavidin beads, FAM-RNA aptamer fluorescence quenching, flow cytometry | shares compounds with GRK2 inh | AID 504819;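 active means compounds quenching the bead-bound labeled aptamer, with fluorescence dropping by more than 37 kMESF over the dose range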
FAM quench CP2 = quenches fluorescent RNA aptamer, GRK2 hit artifact | shares compounds with GRK2 inh | carboxyfluorescein RNA aptamer beads, flow cytometry quenching; hits give low values | fluorescence response vs DMSO, % at 10 µM | 360 tested, under 10 active | AID 588494;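 active means response vs DMSO under 50%, meaning signal dropped by over half, treated as fluorescence quencher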;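 further: labelled aptamer on streptavidin beads without GRK2 as a quench counter-screen; 100% = bead fluorescence of DMSO wells and lower means quenching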
FAM quench DR = quenches fluorescent RNA aptamer, GRK2 hit artifact | fluorescence ratio to DMSO, % at 11.1 µM | Bead-bound FAM RNA aptamer fluorescence quenching, flow cytometry; hits give low values | shares compounds with GRK2 inh | 35 tested, under 10 active;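 active means compounds that dim the fluorescent label, raw bead signal shifting by over 33 units between lowest and highest dose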
* hit, by the source's call; · = not tested or not shown. The list is not random: actives were taken first. Their share in the collection is about 1.2%.

SMILES	NTR1 ag	Platelet DG rel	beta cell repl	GRK2 inh	GRK2 CP1	FAM quench CP1	others
C/C=C(\C)C(=O)NCCN1C2=NC[C@@H](C)N2C[C@H]1Cc1ccc(O)cc1	6.4	-1.9	6.0	68.0*	-3.2	98.9
COc1cc(C(=O)OCC(=O)NCC2CCCCC2)ccc1OCC(C)C	-0.6	6.8	-1.3	0.0	·	·
COC(=O)c1ccc(NC(=O)CCS(=O)(=O)c2ccc3c(c2)NC(=O)C(C)S3)cc1 (configuration not stated)	1.6	17.8	-1.5	6.0	·	·
CCOc1ccc(CCNC(=O)CCS(=O)(=O)c2ccc(Br)cc2)cc1OCC	1.8	-0.9	0.1	8.0	-0.9	96.4	Aptamer quench=-0.5;FAM quench DR=99.0
CCC(=O)/C=C1/Sc2ccc(OC)cc2N1CCO	-1.2	-1.0	-2.6	0.0	·	·
O=C(Cn1cnc([N+](=O)[O-])c1)Nc1ccc(F)c(Cl)c1	1.2	1.7	-1.1	·	·	·
COc1ccc(C(C)=O)cc1CN1C(=O)NC2(CCCCCCC2)C1=O	5.1	1.8	-0.7	0.0	·	·
Cc1cccc(NC(=O)CCCCCN2C(=O)[C@@H]3Cc4ccccc4CN3C2=O)c1	2.6	-1.6	0.3	0.0	-0.8	98.3
O=C(O)CCCn1cc(NC(=O)c2ccc(Br)o2)cn1	-0.5	-1.7	-0.9	1.0	·	·
Cc1ccc(/C=C/C(=O)Nc2nccs2)o1	0.3	20.1	-1.5	1.0	·	·
COC(=O)c1ccc(NC(=O)CCS(=O)(=O)c2ccc(C)cc2)cc1	0.0	0.1	-0.5	0.0	·	·
S=C(NCCc1ccccc1)N1CCc2ccccc2C1	-1.5	-0.6	-3.3	95.0*	-7.6	100.3
Cc1ccc(CNC(=O)CCS(=O)(=O)c2ccc3c(c2)NC(=O)C(C)S3)cc1 (configuration not stated)	1.6	9.9	2.0	8.0	·	·	GRK2 CP2=8.5;FAM quench CP2=102.0
CC(=O)Nc1ccc(S(=O)(=O)Nc2nc3cc4c(cc3nc2Cl)OCCO4)cc1	0.9	-7.1	1.9	0.0	·	·
Cc1c(C)n(Cc2ccccc2)c2ccc(C(=O)NCCCN3CCOCC3)cc12	2.2	3.6	-3.8	0.0	·	·
COc1ccc(C(=O)Nc2cccc(C(=O)NCc3ccccc3)c2)cc1	0.5	-3.1	2.0	0.0	2.3	100.2
C[C@@H]1CCCCCCCCC(=O)OCCN1C(=O)OC(C)(C)C	-0.9	·	-0.8	0.0	·	·
CCOc1ccccc1NC(=O)CCS(=O)(=O)c1ccc2c(c1)CCN2C(C)=O	-0.2	2.9	-0.6	6.0	·	·	GRK2 CP2=-8.3;FAM quench CP2=101.0
COc1ccccc1-c1cn[nH]c1-c1ccc(O)cc1O	-1.1	0.9	-3.6	2.0	·	·
O=C(CSc1nnc(-c2cccnc2)o1)Nc1cccc(Cl)c1	-0.1	-0.6	1.5	0.0	·	·
NS(=O)(=O)c1ccc(CCNC(=O)CCS(=O)(=O)c2ccc(Br)cc2)cc1	-0.3	2.0	-1.4	87.0*	·	·	GRK2 CP2=74.3*;Aptamer quench3=2.7;FAM quench CP2=101.0;FAM quench DR=101.0
COc1ccc(C(=O)Nc2ccc3[nH]ccc3c2)cc1OC	0.5	5.9	-4.1	1.0	·	·
COC(=O)/C=C1/C(=O)N/C(=N\c2nc(C)cc(C)n2)N1c1ccc(OC)cc1	-1.1	0.2	0.2	0.0	·	·
CCCCN(C(=O)CCCc1nc2ccccc2s1)c1c(N)n(CC(C)C)c(=O)[nH]c1=O	8.5	·	-0.2	0.0	·	·
CNc1cc(N2CCN(S(=O)(=O)N(C)C)CC2)ccc1[N+](=O)[O-]	0.1	-0.8	-2.1	73.0*	3.5	94.1
SMILES	NTR1 ag	Platelet DG rel	beta cell repl	GRK2 inh	GRK2 CP1	FAM quench CP1	others
O=C1C2CCCN2C(=O)N1CCCCN1CCN(c2ccccc2)CC1 (configuration not stated)	0.0	1.7	-2.0	4.0	·	·
CCCN1CCc2c(sc(NC(=O)C3CCN(S(=O)(=O)c4cccs4)CC3)c2C(N)=O)C1	1.5	7.2	-2.6	0.0	·	·
Cc1nnc(SCCCN2C(=O)c3ccccc3C2=O)o1	-1.2	-3.9	-0.9	15.0	-5.4	102.1
Cc1ccc(CNC(=O)CC(C)S(=O)(=O)c2ccc3c(c2)NC(=O)C(C)S3)cc1 (configuration not stated)	0.2	-6.0	-1.4	3.0	·	·	GRK2 CP2=0.7;FAM quench CP2=100.0
C=CCC[C@H](Cc1ccc(F)cc1)C(=O)OC[C@H](C)NC(=O)[C@@H](CC=C)CC(=O)N[C@H](CO)Cc1ccccc1	3.8	·	-4.8	0.0	·	·
C=C(C)C(=O)Nc1cccc(C2=NOC3(C2)C[C@@H](C(N)=O)N(C(=O)c2ccc(Cl)cc2)C3)c1 (some centres not stated)	-0.7	·	-2.5	97.0*	91.7*	99.1	Aptamer quench=5.2
C[C@H](NC(=O)c1ccccc1)C(=O)OCC(=O)Nc1sccc1C(N)=O	0.2	·	-3.4	1.0	·	·
N#CCN(CC#N)C(=O)C1c2ccccc2Oc2ccccc21	0.0	1.3	-1.9	0.0	·	·
O=S(=O)(Nc1nc2cc3c(cc2nc1Cl)OCCO3)c1ccccc1	0.6	-4.0	-1.7	48.0*	1.3	100.4
CCCCC(=O)Nc1ccc(C(=O)NNC(=O)c2ccco2)cc1	1.0	9.9	-2.5	65.0*	-0.2	92.6
Cc1ccc2cc(CN(C(=O)c3ccco3)c3ccccc3C)c(=O)[nH]c2c1	4.9	-2.6	-4.7	76.0*	-3.4	97.7
O=C(C1CCC(C(=O)N2CCc3ccccc32)CC1)N1CCc2ccccc21 (configuration not stated)	2.2	-4.5	-2.0	0.0	·	·
COc1ccc(CNC(=O)CCS(=O)(=O)c2ccc(Br)cc2)cc1	-0.9	7.5	-2.2	89.0*	37.8	101.7	Aptamer quench=8.5;Aptamer quench3=1.8;FAM quench DR=103.0
CC(C)CNc1nc(N)c([N+](=O)[O-])c(NC2CCCCC2)n1	5.1	9.4	-0.1	4.0	·	·
Cc1occc1C(=O)Nc1cccc(C(=O)NCc2ccccc2)c1	-0.5	6.4	-0.7	0.0	-2.2	99.9
COC(=O)c1ccc(NC(=O)CCS(=O)(=O)c2ccc(Br)cc2)cc1	2.8	4.4	-2.4	58.0*	33.8	101.3	Aptamer quench=15.7;Aptamer quench3=0.7;FAM quench DR=103.0

Source: PubChem
